About 4,000 (25%) of roughly 16,000 compounds were called active. Roughly 26% stayed inconclusive and do not appear here. The call rests on the fitted dose curve; in most records, active means well fitted curve in the direction sought with a large enough effect; inconclusive means small, poorly fitted or top-dose-only effect, or effect the other way; inactive means no such curve, though single readings can be large or run the other way. Not all results are given here.
On the % scale 0 is the no-effect control and ±100 the full control effect.

Chain of Cytochrome P450 2C9 (Homo sapiens) (P11712 whole entry, looked up): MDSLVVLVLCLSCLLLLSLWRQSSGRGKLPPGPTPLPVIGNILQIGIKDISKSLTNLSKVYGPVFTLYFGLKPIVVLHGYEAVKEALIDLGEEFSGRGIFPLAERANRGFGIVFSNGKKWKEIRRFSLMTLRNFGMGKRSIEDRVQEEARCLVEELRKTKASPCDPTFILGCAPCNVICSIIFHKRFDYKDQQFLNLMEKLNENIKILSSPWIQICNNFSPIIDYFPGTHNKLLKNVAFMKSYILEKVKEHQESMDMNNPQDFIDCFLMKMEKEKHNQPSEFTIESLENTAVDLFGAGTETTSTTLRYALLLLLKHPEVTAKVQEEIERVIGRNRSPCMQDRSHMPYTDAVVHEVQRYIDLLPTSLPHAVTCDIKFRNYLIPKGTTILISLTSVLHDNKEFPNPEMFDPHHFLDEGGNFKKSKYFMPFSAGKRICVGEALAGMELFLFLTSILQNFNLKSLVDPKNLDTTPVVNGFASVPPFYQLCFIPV

The assay has as its target Cytochrome P450 2C9 (Homo sapiens) (UniProt P11712). Briefly: Cytochrome panel assay with activity outcomes. The following applies: recombinant CYP, pro-luciferin dealkylation, luminescence, p450-cyp2c9; series mostly up to 57.1 µM; activity, negative = inhibition: at the top concentration.
As for `Cn1c(=O)c2c(ncn2C[C@@H](O)CO)n(C)c1=O`, the activity, negative = inhibition is -18.6% [at 25.6 µM] (inactive). Still for that read-out and setting: under `CCN1C(=O)[C@H]2[C@H]3[C@H](O)[C@H](O)C/C(=N/O[C@@H]4O[C@@H](COC(C)=O)[C@@H](OC(C)=O)[C@@H](OC(C)=O)[C@H]4OC(C)=O)[C@@H]3CC[C@@H]2C1=O` stands 19.4% [at 11.4 µM] (inactive); under `CC(C)C[C@@H](N)C(=O)Nc1ccc2ccccc2c1`, -7.85% [at 11.4 µM] (inactive). Consider `COC(=O)N1CCC2(CCCN(Cc3ccccc3)C2)CC1`, for which the “activity, negative = inhibition” value was 0.0487% (inactive). With `COc1ccc(-c2cn3c(C)c(C(=O)NCCN4CCOCC4)sc3n2)cc1`, the AC50 was 7.94 µM (active).

For the compound `COc1ccc(NC(=O)NCc2cccn2C)c(OC)c1`, the “activity, negative = inhibition” value is 2.26% (inactive). As to `CC1CCC(NC(=O)CC(C)(C)Cc2nc3ccccc3c(=O)[nH]2)CC1` (stereo unspecified), the AC50 is 3.55 µM (active). With `c1ccc2nc(-c3ccncc3)ccc2c1`, the AC50 was 5.01 µM (active). For the compound `COCC(=O)N1CCC2(CCN(Cc3ccncc3)CC2)CC1`, the AC50 is 0.398 µM (active).

Take `CS(=O)(=O)c1ccccc1-c1nc(-c2cc(C(F)(F)F)cc(C(F)(F)F)c2)no1`: the “activity, negative = inhibition” value is 17% (inactive). Take `Cc1c(/N=C/c2ccco2)n(Cc2ccccc2)c2ccccc12`: the AC50 is 14.1 µM (active).

For `CCOC(=O)/C(=C/Nc1ccccc1)[N+](=O)[O-]`, the “activity, negative = inhibition” value is -19.7% (inactive).

Consider `COc1ccc(-n2c(=O)cnc3cnc(Oc4ccccc4)nc32)cc1`, for which the “activity, negative = inhibition” value is -20% (inactive). With `CCCC[C@@H]1C[C@H]1C(NC(=O)Cc1ccccc1)c1ccc(-c2ccccc2)cc1` (stereo partly specified), the “activity, negative = inhibition” value is -22.7% (inactive). In the case of `COc1ccc(-c2nc3cnc(N4CCNCC4)nc3n(C3CC3)c2=O)cc1`, the AC50 was 7.94 µM (active). The same measure, in the same setting: the result for `O=C(COc1ccccc1)Nc1cc(C(F)(F)F)ccc1N1CCCC1` reads 14.1 µM (active). Turning to `Cc1cccc(OCC(=O)N/N=C\C=C\c2ccc3c(c2)OCO3)c1C`, the “activity, negative = inhibition” value was 8.15% (inactive). Consider `CN(C)C(=O)c1ccc(-c2cncnc2NCCc2cnc[nH]2)cc1`, for which the activity, negative = inhibition is -10.2% [at 2.29 µM] (inactive). On to `CCOC(=O)C1=C(C)N=C2SC(C(=O)OC)=CC(=O)N2C1c1ccc(F)cc1` (stereo unspecified), for which the AC50 was 7.08 µM (active). With `CCN1CCN(C(=O)N[C@H](C(=O)N[C@@H]2C(=O)N3[C@@H]2SC(C)(C)[C@@H]3C(=O)O)c2ccccc2)C(=O)C1=O`, the “activity, negative = inhibition” value was 25.1% [at 25.6 µM] (inactive). In the case of `CC(=O)OC1CCC(OC(C)=O)c2c1n([O-])c(C)c(C)[n+]2=O` (stereo unspecified), the “activity, negative = inhibition” value is -6.01% (inactive).

With `COCCn1c(=O)c(-c2ccc(OC)cc2)nc2cnc(N3CCOCC3)nc21`, the “activity, negative = inhibition” value is 17.6% (inactive). The same measure, in the same setting: the result for `CCCN(CCC)CCCNC(=O)c1cc2cc3ccc(OC)cc3nc2o1` reads -13% (inactive). In the case of `CC1=NN(C(=O)c2ccncc2)C(=O)[C@@H]1N=Nc1ccc2ccccc2c1`, the activity, negative = inhibition was -11.2% [at 11.4 µM] (inactive). On the same count and under the same terms, under `Cc1ccccc1NC(=O)C1CC(=O)N(c2ccc3c4c(cccc24)CC3)C1` (stereo unspecified) stands 12.2% (inactive); under `CCON=C1C(C)(C)C(C)(C)C(C)(C)C1(C)C`, 4.67% [at 11.4 µM] (inactive); under `Cc1ccc(NC(=O)C2C3CCCC2C3c2ccccc2)cc1C` (stereo unspecified), -6.97% (inactive). Regarding `Fc1ccc(SCCc2ccncc2)cc1`, the AC50 was 2 µM (active). As for `Cc1ccccc1-c1cncnc1Nc1ccccc1`, the activity, negative = inhibition was -13.5% [at 2.29 µM] (inactive). In the case of `COc1ccc(O[C@H]2C=C[C@@H](c3ccccc3)O[C@H]2CO/N=C(/C)CCC(=O)OC[C@@H]2O[C@H](c3ccccc3)C=C[C@@H]2Oc2ccc(OC)cc2)cc1`, the activity, negative = inhibition is -3.16% [at 11.4 µM] (inactive). The same measure, in the same setting: under `O=C(C=C1SCCS1)/C=C/c1ccco1` stands 6.81% (inactive).

For the compound `N#Cc1c(N2CCCCC2)nc(N)c2c(N)nc3c(c12)CC(c1ccccc1)O3` (stereo unspecified), the AC50 is 4.47 µM (active).

As for `CCOC(=O)c1nn(-c2ccccc2)c(-c2ccccc2)c1C(=O)c1ccccc1`, the AC50 is 10 µM (active). On the same count and under the same terms, the result for `COCCCN1C(=O)C(=O)/C(=C(/O)c2ccc(OC)cc2C)C1c1cccnc1` (stereo unspecified) reads “inactive”.

Consider `Cc1nc(Sc2ccccc2)c(C#N)cc1-c1ccccc1`, for which the AC50 was 5.01 µM (active).

Consider `c1ccc(-c2ccc(C3=Nn4c(Cn5nnc6ccccc65)nnc4SC3)cc2)cc1`, for which the concentration at half-maximal activity (AC50) was 12.6 µM (active). As to `CC(=O)OC[C@H]1O[C@@H](O/N=C\[C@@H](C)[C@H](OCc2ccccc2)C(C)C)[C@H](OC(C)=O)[C@@H](OC(C)=O)[C@H]1OC(C)=O`, the activity, negative = inhibition is 1.31% [at 11.4 µM] (inactive). For the compound `O=C(Nc1ccccc1)N1CC2(CCN(C(=O)c3ccco3)CC2)C1`, the “activity, negative = inhibition” value was 8.02% (inactive). The same measure, in the same setting: under `CC[N+](CC)(CC)CCOc1cccc(OCC[N+](CC)(CC)CC)c1OCC[N+](CC)(CC)CC` stands 22.4% [at 25.6 µM] (inactive). Still for that read-out and setting: the result for `Cc1cc(NC(=O)C2C3C(=O)N(Cc4ccc(Cl)cc4)C(C(=O)NC(C)(C)C)C34C=CC2(C)O4)no1` (stereo unspecified) reads -51.8% (inactive); that for `O=C(CCN1C(=O)C2C3C=CC(C3)C2C1=O)Nc1ccc2ncccc2c1` (stereo unspecified), -29.9% (inactive); that for `Cc1ccc(C)c(NC(=O)C2CC(O)CN2C(=O)OC(C)(C)C)c1` (stereo unspecified), 17.3% (inactive). Regarding `COc1ccccc1CN1CCC2(CC1)CCN(C(=O)c1c(C)noc1C)CC2`, the “activity, negative = inhibition” value was -3.96% (inactive). For the compound `CCOC(=O)c1c(NC(=S)NC(=O)c2cnn(CC)c2)sc2c1CCC(C)C2` (stereo unspecified), the AC50 was 5.01 µM (active). Regarding `NS(=O)(=O)c1ccc(NCc2nc3ccccc3[nH]2)cc1`, the activity, negative = inhibition was 7.25% [at 11.4 µM] (inactive). Same read-out and setting: under `Cc1cccc(CNc2ncnc3ccc(-c4cccnc4)cc23)c1` stands -11.3% [at 2.29 µM] (inactive).

Take `O=C(OCc1nnc(-c2ccccc2)o1)c1ccc2c(c1)OCCO2`: the AC50 is 7.94 µM (active).

Regarding `CNC(=S)NNC(=O)c1sccc1OCc1ccc(C)cc1`, the “activity, negative = inhibition” value is -25.3% (inactive). Still for that read-out and setting: under `C/C(=N\N=C1\NC(=O)CC(C(=O)O)S1)c1cccs1` (stereo unspecified) stands -23% (inactive).

With `COC(=O)[C@@]1(Cc2ccc(F)cc2)[C@H]2c3cc(C(=O)N4CCCC4)n(Cc4ccc(OC(F)(F)F)cc4)c3C[C@H]2CN1C(=O)c1ccccc1`, the AC50 was 6.31 µM (active).

In the case of `Cn1c(C(=O)Nc2ccccc2)cc2sccc21`, the AC50 was 20 µM (active).

In the case of `N#CCCn1c(=O)cnc2cnc(OCc3ccccc3)nc21`, the “activity, negative = inhibition” value was -2.69% (inactive). Turning to `O=S(=O)(c1ccccc1)N1CCC2(CC1)CN(c1ccccn1)C2`, the “activity, negative = inhibition” value was -23.8% (inactive).

Consider `N#Cc1nc(-c2ccc(OCc3ccccc3)cc2)oc1NCCN1CCOCC1`, for which the AC50 was 7.94 µM (active). Take `Cc1noc(C)c1C(=O)N1CCC2(CCCN(c3ccncc3)C2)CC1`: the “activity, negative = inhibition” value was 9.67% (inactive).

Consider `CCn1c(SCC(=O)N2CCOCC2)nc2oc3c(Cl)cc(Cl)cc3c(=O)c2c1=O`, for which the AC50 was 3.98 µM (active).

In the case of `Cc1cnc(CNc2ncncc2-c2ccccc2CN(C)C)cn1`, the activity, negative = inhibition was 20.8% [at 2.29 µM] (inactive). The same measure, in the same setting: under `COC(=O)c1cc(=O)n(C2CC2)c(=NC2CC2)s1` stands 18.9% (inactive); under `COc1ccccc1-c1nccc(NCc2cccnc2)n1`, -15.5% [at 2.29 µM] (inactive); under `Cn1c(=O)c(-c2ccc(Cl)cc2)nc2cnc(OCc3ccccc3)nc21`, 9.78% (inactive).

With `O=c1cc(CSc2nnc(-c3cccnc3)n2-c2ccccc2F)nc2sccn12`, the “activity, negative = inhibition” value was -21.9% (inactive). The same measure, in the same setting: the result for `COc1ccc(CN[C@H](C)C(=O)O)cc1` reads 12.3% [at 11.4 µM] (inactive); that for `C/C=C\C1=C(CO)C(=O)C2O[C@]2(CC=C(C)C)C1=O` (stereo partly specified), 9.54% [at 11.4 µM] (inactive); that for `NS(=O)(=O)c1cc2c(cc1Cl)=NC(CCC(=O)O)=NS=2(=O)O`, 3.24% [at 11.4 µM] (inactive). For `O=C1Oc2ccccc2C(=O)/C1=C\N1C(=O)N/C(=C\c2ccccc2O)C1=O`, the AC50 is 1 µM (active). In the case of `CC(C)CO/N=C1/C[C@@H](O)[C@@H](O)[C@@H]2[C@@H]3C(=O)N(Cc4ccc5c(c4)OCO5)C(=O)[C@H]3CC[C@@H]12`, the activity, negative = inhibition was -17.6% [at 11.4 µM] (inactive).

Consider `O=c1[nH]c2cc(Cl)ccc2c(O)c1-c1cccc(Oc2ccccc2)c1`, for which the “activity, negative = inhibition” value was -21.6% (inactive). In the case of `CCc1cccc(NC(=O)CN(C)S(=O)(=O)c2cnc[nH]2)c1`, the AC50 was 0.631 µM (active). On the same count and under the same terms, the result for `O=c1c(-c2cccc(Cl)c2)nc2cncnc2n1Cc1ccccc1Cl` reads 3.98 µM (active).

Consider `COc1ccc(C/C(N)=N/OC(=O)Cc2ccccc2)cc1OC`, for which the “activity, negative = inhibition” value was 5.49% (inactive).

Turning to `CCOC(=O)c1ccc(Cl)c(NC(=O)c2ccc(-c3ccccc3)cc2)c1`, the “activity, negative = inhibition” value is 0.219% (inactive).

For `O=C(Nc1c2c(nn1-c1ccc(F)cc1)CS(=O)(=O)C2)C12CC3CC(CC(C3)C1)C2`, the “activity, negative = inhibition” value was -21.8% (inactive).

In the case of `COc1ccc(C(C)=O)c(OC(=O)c2ccco2)c1`, the “activity, negative = inhibition” value is -23.6% (inactive). On the same count and under the same terms, the result for `N=C(C[C@@H](O)COc1ccccc1-c1ccccc1)N1CCCCC1` reads -27.4% (inactive). Consider `O=C1SC(c2ccccc2)=C/C1=C\N1CCCCC1`, for which the AC50 is 11.2 µM (active).

For `CC(C)CO/N=C1/C[C@@H](O)[C@@H](O)[C@@H]2[C@@H]3C(=O)N(C[C@@H]4CCCO4)C(=O)[C@H]3CC[C@H]12`, the activity, negative = inhibition was 9.45% [at 11.4 µM] (inactive). Consider `CC(=O)N(CC(=O)O)c1ccccc1C(=O)O`, for which the “activity, negative = inhibition” value was -20.7% (inactive). In the case of `O=C(c1ccncc1)N1CCC2(CC1)CN(c1ccccc1)C2`, the AC50 is 2.51 µM (active). With `O=C(O)[C@@H](c1ccccc1)[C@@H](C(=O)O)c1ccccc1`, the activity, negative = inhibition is 0.327% [at 11.4 µM] (inactive).

With `Cc1sc2ccccc2[n+]1CCC(C)S(=O)(=O)[O-]` (stereo unspecified), the “activity, negative = inhibition” value is -33% (inactive). As to `CNc1ncnc2ccc(-c3cccc(NS(C)(=O)=O)c3)cc12`, the activity, negative = inhibition was -18.3% [at 2.29 µM] (inactive).

As for `CCCCOc1ccc(OC(=O)c2cccnc2)cc1`, the AC50 was 14.1 µM (active). Turning to `CC(C)NC(=O)N1CCCC2(CCN(C(=O)c3ccncc3)CC2)C1`, the “activity, negative = inhibition” value is 17% (inactive). For the compound `COc1ccc(OC(=O)c2ccncc2)cc1`, the AC50 is 4.47 µM (active).

Turning to `Fc1ccc(Nc2ccnc(-c3ccccc3C(F)(F)F)n2)cc1`, the activity, negative = inhibition is -26.8% [at 2.29 µM] (inactive). On the same count and under the same terms, the result for `CC(C)C(=O)Cc1ccc2ccccc2n1` reads 7.52% [at 11.4 µM] (inactive); that for `Cc1c(NC(=O)NC(C)N2C(=O)C3C4C=CC(C4)C3C2=O)c(=O)n(-c2ccccc2)n1C` (stereo unspecified), -13.6% (inactive). Take `CCOc1ccc(N(C(C)C(=O)N/N=C(\C)c2cccc(NC(=O)c3ccccc3)c2)S(C)(=O)=O)cc1` (stereo unspecified): the AC50 is 3.98 µM (active). In the case of `CCCCNC(=O)C1CCN(Cc2ccccn2)CC1`, the “activity, negative = inhibition” value was -9.44% (inactive). Regarding `O=S(=O)(c1ccccc1)N1CCC2(CCN(C(c3ccccc3)c3ccccc3)CC2)CC1`, the AC50 is 0.501 µM (active). For the compound `CCn1c(CCNC(=O)c2ccc(Cl)cc2Cl)n[nH]c1=S`, the “activity, negative = inhibition” value was 0.368% (inactive).

What is called AC50 is the concentration at which the activity in the assay is half-maximal.

The record behind these values is PubChem BioAssay AID1851 (National Center for Advancing Translational Sciences (NCATS), 2009).
